Screening data: PubChem, National Center for Advancing Translational Sciences (NCATS)
Only some compounds are listed: those with a hit (about 3% of all), similar ones and a draw of the others.
Coupling enz: counter-screen for Giardia aldolase inhibitors: coupling enzyme system | coupling enzyme system counterscreen, AmpLite Red fluorescence | activity change, negative = inhibition, % at 58.2 µM, hits read low | 0.67% of 290,000 active | AID 2472; in the data active = activity change below about -30%
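First, compound is pin-transferred into glyceraldehyde-3-phosphate coupling-enzyme reagent at 57.5 uM final and held 10 min at RT. Next, substrate, coupling system and AmpLite Red are added. After 20 min RT, fluorescence (525/598 nm) is read.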
Tau fibril ThT: inhibitors of human tau fibril formation, thioflavin T binding; AID 1460; recombinant tau K18 P301L, heparin-induced fibrillization, ThT fluorescence; Potency, µM (highest dose often 57.4 µM), without a hit: at the top dose activity, negative = inhibition, actives largely listed as inhibitors; 2.1% of 270,000 active; P10636; also: potency is read from the fitted curve at half-maximal effect; nearly all actives have a fitted effect of over 55% in size
Target sequence (P10636 561-689 P618L limits assumed): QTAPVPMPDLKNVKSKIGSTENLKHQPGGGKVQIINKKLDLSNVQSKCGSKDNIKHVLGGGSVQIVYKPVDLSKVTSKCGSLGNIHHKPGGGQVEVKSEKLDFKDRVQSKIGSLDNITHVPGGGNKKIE
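Tau K18 P301L fragment (15 uM unlabeled plus 0.24 uM Alexa 594-labeled) in 100 mM sodium acetate pH 7 with compound, fibrillization induced by 20 uM heparin for 6 hr at 37 C. Thioflavin T (30 uM) added, fluorescence read after 1 hr (ex 450, em 510 nm).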
JMJD2E inh: JMJD2E (human) inhibition | AID 2147 | Potency, µM (series often up to 57.1 µM), for inactives: at the top dose activity change, negative = inhibition, hits mostly inhibitors | 1.6% of 230,000 active | JMJD2E catalytic domain, FDH-coupled NADH fluorescence (FDH is formaldehyde dehydrogenase) | B2RXH2; active = well fitted inhibition curve with a large enough effect, not every such curve was filed as active; inconclusive = small, poorly fitted or top-dose-only effect, or another doubt; inactive = no such curve, though single readings can be large or run the other way;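 also: potency is read from the fitted curve at half-maximal effect; 0% = wells with enzyme and -100% = buffer wells without enzyme; nearly all actives have a fitted effect of over 50% in size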
Target sequence (B2RXH2 1-337 limits assumed): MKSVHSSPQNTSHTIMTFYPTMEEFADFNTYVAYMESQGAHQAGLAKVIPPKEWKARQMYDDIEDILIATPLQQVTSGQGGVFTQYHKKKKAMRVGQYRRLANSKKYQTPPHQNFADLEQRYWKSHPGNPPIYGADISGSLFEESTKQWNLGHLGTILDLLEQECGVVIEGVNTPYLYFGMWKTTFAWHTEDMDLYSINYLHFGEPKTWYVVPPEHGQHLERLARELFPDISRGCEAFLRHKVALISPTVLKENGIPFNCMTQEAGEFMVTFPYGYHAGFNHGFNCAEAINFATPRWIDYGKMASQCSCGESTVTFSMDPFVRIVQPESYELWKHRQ
Tau FP inhib: tau fibrillization inhibition (FP). P10636. K18 P301L tau heparin fibrillization, Alexa594 FP, 6 h. Potency, µM (doses to about 57.7 µM), inactives show top-dose activity, negative = inhibition, usual class: inhibitors. 0.39% of 280,000 active. AID 1468; also: potency is read from the fitted curve at half-maximal effect; nearly all actives have a fitted effect of over 55% in size
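Compound effects on tau fibrillization are measured by Alexa 594 fluorescence polarization (ex 555, em 632 nm). K18 P301L tau is used at 15 uM with 0.24 uM labeled tracer, and 20 uM heparin induces aggregation over 6 hr at 37 C.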
Tau fluor counter: counter-screen for tau fibril formation inhibitors | tau K18 P301L Alexa594 fluorescence, heparin fibrillization | Potency, µM (titrated, usually from 57.7 µM), without a hit: at the highest dose activity change, negative = decrease | 0.93% of 280,000 active; also: potency is read from the fitted curve at half-maximal effect; nearly all actives have a fitted effect of over 55% in size
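Human tau K18 P301L (15 uM unlabeled, 0.24 uM Alexa 594-labeled) in 100 mM sodium acetate pH 7 with 20 uM heparin, 6 hr at 37 C. ThT 30 uM added, 1 hr ambient; Alexa 594 FP and total fluorescence read at 555/632 nm.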
Starred values were filed as active, the others as inactive; ? = inconclusive; nt = not tested or not shown; ! = a repeat was not active; [ ] = another dose, or the depositor's remark. Unless noted, calls follow the shape of the dose curve; as a rule, active = well fitted curve in the direction sought with a large enough effect; inconclusive = small, poorly fitted or top-dose-only effect, or another doubt; inactive = no such curve, though single readings can be large; an effect the other way counts as inactive or inconclusive. Unless noted, % is scaled to controls: 0 for no effect and ±100 for the full control effect.

SMILES | Coupling enz | Tau fibril ThT | JMJD2E inh | Tau FP inhib | Tau fluor counter
CCOP(=S)(OCC)Oc1ccc(Cl)cc1Cl | 2.7 | nt | nt | nt | nt
CCCCC/C=C\C/C=C\C/C=C\C/C=C\CCCC(=O)O | -2.7 | 28.2µM*! | 28.2µM*! | ? | ?
Cc1ccc(-c2nc(S(=O)(=O)c3ccc(C)cc3)c(SCC(=O)Nc3ccc(F)cc3)o2)cc1 | nt | -2.1% | nt | ? | ?
CC(=O)N1CCN(c2ccc(OCC3CO[C@@](Cn4ccnc4)(c4ccc(Cl)cc4Cl)O3)cc2)CC1 (some centres undefined) | 4.0 | ? | 3.5% | -10.1% | ?
CCOC(=O)c1ccc(N2CCN(c3ccccc3F)CC2)c(NC(=O)Nc2ccc(Cl)c(Cl)c2)c1 | nt | 9.9% | nt | ? | -19.0%
CNC(=S)S | 2.6 | nt | nt | nt | nt
N/C(=N\N=C\c1ccc(O)cc1O)N[N+](=O)[O-] | 3.5 | ? | 25.1µM* | 1.6% | -13.6%
NCCc1c[nH]c2ccccc12 | -0.5 | -6.1% | 1.8% | 2.9% | -6.7%
NNCc1cccc(O)c1 | 0.8 | ? | 22.4µM*! | ? | ?
COc1ccc(NC(=O)CSc2oc(-c3cccs3)nc2S(=O)(=O)c2ccccc2)c(OC)c1 | nt | 2.2% | nt | -6.3% | ?
CC(=O)NC1N=C(C)N(c2ccccc2)C1=O (centres undefined) | -77.8* | ? | ? | ? | ?
C[C@@H]1Cc2c(Cl)cc(C(=O)N[C@@H](Cc3ccccc3)C(=O)O)c(O)c2C(=O)O1 | 1.7 | -14.8% | nt | -8.6% | -2.9%
CC1=C(O)C(=O)C=C2C1=CC=C1[C@]2(C)CC[C@@]2(C)C3C[C@](C)(C(=O)O)CC[C@@]3(C)CC[C@@]12C (some centres undefined) | 2.2 | ? | ? | ? | ?
Cc1cccc(N2C(=O)CSC23C(=O)N(CC(=O)Nc2cccc(Cl)c2)c2ccccc23)c1 (centres undefined) | nt | 11.4% | nt | 25.1µM* | ?
Cc1ccc2cc3c(ccc4ccccc43)c3c2c1CC3 | nt | 15.8µM* | nt | ? | -25.0%
Cc1ccc(NC(=O)C2CCN(C(=O)c3cnn(-c4ccccc4)c3-n3cccc3)CC2)cc1Cl | nt | -4.4% | nt | -8.7% | ?
c1ccc2c(c1)Nc1ccccc1S2 | 0.6 | ? | 10.9% | 7.2% | 15.8µM*[quencher]
CC(C)OC(=O)c1c(N)n(CC2CCCO2)c2nc3ccccc3nc12 (centres undefined) | -10.4 | -12.1% | ? | -8.6% | -7.6%
COc1cccc(CN2C(=O)C3(SCC(=O)N3c3ccc(C)c(Cl)c3)c3ccccc32)c1 (centres undefined) | nt | ? | nt | -11.0% | -15.2%
O=C1Nc2ccccc2Sc2ccccc21 | -6.3 | 14.2% | -2.3% | 1.8% | 11.3%
FC(F)=C(F)CCSc1ncn[nH]1 | 1.7 | 4.8% | 4.47µM* | 6.2% | 10.4%
O=c1[nH]c(=S)[nH]c(O)c1N=Nc1ccc(S(=O)(=O)N2CCc3ccccc32)cc1 | 0.2 | 5.01µM* | -5.8% | 9.0% | ?
CN1CCN(c2nc(Cl)ncc2F)CC1 | -0.2 | -4.6% | -6.1% | 6.3% | -3.2%
CC(C)c1ccc(N=Nc2c(O)[nH]c(=O)[nH]c2=O)cc1 | -1.2 | nt | -5.9% | -8.3% | -9.6%
CCOCCCn1c(N)c(C(=O)Nc2sc3c(c2C(=O)OC)CCCC3)c2nc3ccccc3nc21 | -44.7* | ? | 3.0% | ? | ?
SMILES | Coupling enz | Tau fibril ThT | JMJD2E inh | Tau FP inhib | Tau fluor counter
CCC(=O)CCCCC[C@@H]1NC(=O)[C@H]2CCCCN2C(=O)[C@H]([C@@H](C)CC)NC(=O)[C@H](Cc2cn(OC)c3ccccc23)NC1=O | -0.1 | nt | nt | nt | nt
NCCc1c[nH]c2ccc(OCc3ccccc3)cc12 | -1.1 | -18.5% | ? | 8.0% | 12.6µM*[quencher]
Cc1cccc(N(C)S(=O)(=O)c2cc(-c3cnc(C4CC4)o3)ccc2C)c1 | nt | ? | nt | 6.8% | -5.7%
CN1CCN(c2ncc(C=O)s2)CC1 | -37.4* | 6.2% | 6.5% | 9.0% | -1.0%
O=C(Nc1ccc(Br)cc1)c1ccc(F)c(S(=O)(=O)N2CCCc3ccccc32)c1 | nt | -1.1% | nt | 15.8µM* | 7.08µM*[quencher]
CC1=C(O)C(=O)[C@@H]2O[C@@H]2C1=O | nt | 15.8µM* | nt | 20µM* | ?
C[Se]C[C@H](N)C(=O)O | nt | ? | 17.8µM* | -7.2% | -18.0%
COc1ccc2nc(N3CCN(C(=O)CS(=O)(=O)c4ccc(C)cc4)CC3)sc2c1 | nt | ? | nt | 6.7% | -12.6%
CCN(CC)c1ccc(CC2C(=O)N(C)C(=O)N(C)C2=O)cc1 | -0.2 | ? | -4.4% | ? | 25.1µM*[fluorescent]
C[S@@](=O)CCCCN=C=S | -1.0 | nt | nt | nt | nt
COc1ccc(-c2nnc3n2N(C(C)=O)C(c2ccc(Cl)c(Cl)c2)=C(C(C)=O)S3)cc1 | nt | ? | nt | -10.4% | -24.7%
CN1C(=O)C(=Cc2ccc(N3CCOCC3)c([N+](=O)[O-])c2)C(=O)N(C)C1=O | 2.6 | ? | ? | -5.9% | -18.1%
O=C1NC(=O)C(=Cc2ccc(Oc3ccc([N+](=O)[O-])cc3)cc2)C(=O)N1 | -14.2 | 12.6µM* | 6.3% | ? | -8.4%
Cc1ccc(N2C(=O)NC(=O)/C(=C\c3cc(C)n(-c4sc5c(c4C#N)CCCC5)c3C)C2=O)cc1 | 0.9 | ? | -4.0% | -10.7% | -11.0%
CC(C)OC(=O)C(O)(c1ccc(Cl)cc1)c1ccc(Cl)cc1 | 0.4 | nt | nt | nt | nt
CS(=O)c1ccc(-c2nc(-c3ccc(F)cc3)c(-c3ccncc3)[nH]2)cc1 (centres undefined) | 2.2 | 5.6% | ? | -7.8% | -0.8%
CCN1C(=O)NC(=O)/C(=C/c2cc(C)n(-c3sc(C)c(C)c3C#N)c2C)C1=O | -37.1* | ? | -3.2% | 4.1% | 16.9%
CCCNC(=O)c1c(N)n(CC2CCCO2)c2nc3ccccc3nc12 (centres undefined) | -51.0* | ? | ? | ? | ?
CC(C)OCCCNC(=O)c1c(N)n(CC2CCCO2)c2nc3ccccc3nc12 (centres undefined) | -46.7* | ? | ? | 1.5% | -16.5%
COCCCn1c(N)c(C(=O)NCCC(C)C)c2nc3ccccc3nc21 | -45.9* | ? | ? | 0.4% | ?
O=C1NC(=O)C(=Cc2ccc(N3CCN(C(=O)c4ccccc4)CC3)c([N+](=O)[O-])c2)C(=O)N1 | 4.8 | 11.2µM* | 22.4µM* | -13.0% | -15.2%
CCOC(=O)c1ccc(N2C(=O)c3n[nH]c(-c4cccs4)c3C2c2ccc(C(C)(C)C)cc2)cc1 (centres undefined) | nt | -1.7% | nt | ? | -20.1%
COC(=O)c1nc(-c2ccc3c(n2)C(=O)C(N)=C(OC)C3=O)c(N)c(-c2ccc(OC)c(OC)c2O)c1C | -36.9* | nt | 20µM* | ? | ?
C=CCOc1ccc(CC2C(=O)N(C)C(=O)N(C)C2=O)cc1 | -0.5 | ? | 7.8% | -5.2% | -6.7%
O=c1[nH]c(=S)[nH]c(O)c1N=Nc1ccc(SC(F)F)cc1 | 1.4 | 3.55µM* | -2.2% | -15.9% | -20.0%
C[C@@H]1CO1 | -1.0 | nt | nt | nt | nt
